The full list was thinned out, with hits kept by preference.
PD-1 reversal: activators reversing PD-1 mediated T-cell inhibition; primary human CD4 T cells, PD-L1 beads, CellTiter-Glo 96 h; activation, % (no concentration beside the values); 29,000 tested, under 10 active; AID 2316; call rule not given here;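 note: 0% = median vehicle wells and 100% = positive control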
STK33 kin inh: blocks human STK33 kinase activity; Q9BYT3; inhibition, % at 12.5 µM; 27,000 compounds, 0.44% hits; ADP-Glo luminescence, MBP substrate; AID 2322; in the data active = inhibition above about 20%; inconclusive = no clear call, values can overlap the other calls
Target sequence (Q9BYT3 whole entry, looked up): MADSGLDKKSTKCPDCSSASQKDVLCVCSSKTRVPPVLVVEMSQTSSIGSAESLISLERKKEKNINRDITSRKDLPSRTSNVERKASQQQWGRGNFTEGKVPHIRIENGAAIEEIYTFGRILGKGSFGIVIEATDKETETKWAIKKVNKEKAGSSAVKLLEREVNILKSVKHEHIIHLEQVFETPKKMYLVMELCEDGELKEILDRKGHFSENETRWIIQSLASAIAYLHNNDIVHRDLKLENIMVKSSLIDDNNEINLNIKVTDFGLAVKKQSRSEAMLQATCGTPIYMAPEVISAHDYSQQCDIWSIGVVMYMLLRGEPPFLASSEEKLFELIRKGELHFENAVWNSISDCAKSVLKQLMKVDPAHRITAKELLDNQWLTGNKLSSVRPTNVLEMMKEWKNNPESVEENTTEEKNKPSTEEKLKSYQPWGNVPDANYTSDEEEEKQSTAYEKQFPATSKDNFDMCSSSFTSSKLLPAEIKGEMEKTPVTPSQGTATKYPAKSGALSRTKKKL
NOMO-1 viab: STK33 inhibitor candidate reducing NOMO-1 cell viability. inhibition, % (no concentration beside the values). 37,000 compounds, 7.5% hits. NOMO-1 AML viability, CellTiter-Glo luminescence, 72 h. AID 2330; in the data active = inhibition above about 80%; inconclusive = no clear call, values can overlap the other calls
Active calls of the source: *; ? = inconclusive; . = no result given.

SMILES	PD-1 reversal	STK33 kin inh	NOMO-1 viab
COc1ccc(NC(=O)Nc2cccc3c2O[C@H](CN(C)C(=O)Nc2ccc(C(F)(F)F)cc2)[C@@H](C)CN([C@H](C)CO)C3=O)cc1	.	.	23
O=C(Nc1cccc(C(F)(F)F)c1)Nc1cccc(S(=O)(=O)N2CCOCC2)c1	.	-7	36
Cc1noc(C)c1S(=O)(=O)Nc1ccc2c(c1)C(=O)N([C@H](C)CO)C[C@@H](C)[C@@H](CN(C)Cc1ccc(Oc3ccccc3)cc1)O2	-2	.	105*
C[C@@H]1CN([C@@H](C)CO)C(=O)Cc2cc(NC(=O)Nc3ccc(C(F)(F)F)cc3)ccc2O[C@@H]1CN(C)C(=O)Nc1ccc(F)cc1	-3	1	115*
C[C@H](CO)N1C[C@H](C)[C@H](CN(C)Cc2ccc(Cl)c(Cl)c2)Oc2ccc(NC(=O)Cc3cn(C)c4ccccc34)cc2C1=O	-2	.	108*
Fc1ccc(N(Cc2nc3ccccc3[nH]2)Cc2nc3ccccc3[nH]2)cc1	.	1	100*
COc1ccc(C(=O)c2oc3ccccc3c2NC(=O)COc2ccc(C)cc2)cc1	3	0	3
C[C@H]1CN([C@@H](C)CO)C(=O)c2cc(NC(=O)NC3CCCCC3)ccc2O[C@H]1CN(C)C(=O)NC1CCCCC1	0	.	12
C[C@H](CO)N1C[C@H](C)[C@H](CN(C)CC2CCCCC2)Oc2ccc(NC(=O)Cc3cn(C)c4ccccc34)cc2C1=O	.	.	5
COc1ccc(S(=O)(=O)Nc2cccc3c2O[C@H](CN(C)S(=O)(=O)c2ccc(C)cc2)[C@H](C)CN([C@H](C)CO)C3=O)cc1	1	.	39
O=C(CC1Nc2cccc3cccc(c23)NC1=O)Nc1ccc([N+](=O)[O-])cc1 (stereo not given)	-10	4	124*
CCOC(=O)c1cnc2c(S(=O)(=O)C(C)C)csc2c1Sc1ccc(Cl)cc1	-2	.	66
C[C@H](CO)N1C[C@H](C)[C@H](CN(C)Cc2ccc(C(F)(F)F)cc2)Oc2ccc(NC(=O)Nc3ccccc3)cc2C1=O	.	.	15
O=C(CSc1nnc2c(n1)[nH]c1ccccc12)NCc1ccccc1	.	1	-1
O=C(NCc1cccnc1)c1cc(-c2ccccn2)nc2c(Cl)cccc12	.	-1	0
COc1ccc(C(=O)Nc2ccc(C(O)(C(F)(F)F)C(F)(F)F)cc2)cc1	0	-1	110*
CC[C@H](NS(=O)(=O)c1ccc(C)cc1)C(=O)Oc1cc2oc(=O)cc(C)c2cc1Cl	1	1	25
O=C(OCc1cccc(O)c1O[C@@H]1O[C@H](CO)[C@@H](O)[C@H](O)[C@H]1O)C1(O)C(=O)C2C=CC1C1C=CC(=O)C(O)(C(=O)OCc3cccc(O)c3O[C@@H]3O[C@H](CO)[C@@H](O)[C@H](O)[C@H]3O)C21 (stereo not given in full)	-9	-2	41
C[C@H]1CN([C@@H](C)CO)C(=O)c2cccc(NC(=O)NC3CCCCC3)c2O[C@H]1CN(C)Cc1ccc(Cl)c(Cl)c1	-2	.	40
C[C@@H]1CN([C@@H](C)CO)C(=O)c2cccc(NC(=O)CCCCCC(=O)Nc3ccccc3N)c2O[C@H]1CN(C)Cc1ccncc1	0	.	5
O=c1cc(-c2ccc(O)cc2)oc2cc(O)c(C3OC(CO)C(O)C(O)C3O)c(O)c12 (stereo not given)	4	-7	64
COc1cc2c(c(OC)c1OC)-c1ccc(OC)c(=O)cc1[C@@H](NC(C)=O)CC2	.	2	118*
COc1ccc(S(=O)(=O)N(C)CC(=O)Nc2ccccc2Cl)cc1	.	-3	2
Cc1ccc(OCC(O)Cn2cnc3ccccc32)cc1 (stereo not given)	1	-1	32
CCc1cccc2c(C(C(=O)c3ccccc3)c3c[nH]c4c(CC)cccc34)c[nH]c12	-1	.	111*
SMILES	PD-1 reversal	STK33 kin inh	NOMO-1 viab
COc1ccc(OC)c(S(=O)(=O)ON2C(=O)c3ccccc3C2=O)c1	-15	-1	119*
C[C@H]1CN([C@@H](C)CO)C(=O)c2cc(NC(=O)Nc3ccc(C(F)(F)F)cc3)ccc2O[C@@H]1CN(C)S(=O)(=O)c1cccs1	.	.	94*
C[C@@H]1CN([C@H](C)CO)C(=O)Cc2cc(NC(=O)C3CC3)ccc2O[C@H]1CN(C)C(=O)Nc1ccc2c(c1)OCO2	0	0	-6
CC(C)NC(=O)Nc1ccc2c(c1)C(=O)N([C@@H](C)CO)C[C@H](C)[C@@H](CN(C)Cc1ccc3c(c1)OCO3)O2	7	-1	-10
Cc1ccc(NC(=O)CSc2nnc(-c3cccs3)n2C)cc1[N+](=O)[O-]	1	-2	1
COc1ccc(OC)c(NC(=O)COc2ccc3c4c(c(=O)oc3c2C)CCC4)c1	2	-2	-12
C[C@@H]1CN([C@H](C)CO)C(=O)Cc2cc(NC(=O)Cc3cn(C)c4ccccc34)ccc2O[C@@H]1CN(C)C(=O)Nc1ccc(C(F)(F)F)cc1	-1	1	6
C[C@@H]1CCCCO[C@@H](CN(C)Cc2ccncc2)[C@@H](C)CN([C@H](C)CO)C(=O)c2cc(NC(=O)Cc3ccccc3)ccc2O1	1	1	15
O=C1C=CC(=O)c2c(O)c(Cl)c(Cl)c(O)c21	-41	22*	98*
Cc1cc(Nc2ccc(F)cc2)nc(SCc2c(Cl)cccc2Cl)n1	-1	.	52
C[C@H]1CN([C@@H](C)CO)C(=O)Cc2cc(NC(=O)Nc3ccc(C(F)(F)F)cc3)ccc2O[C@@H]1CN(C)Cc1ccc(-c2ccccc2)cc1	0	-2	127*
COc1ccc2c(c1)OC(C(=O)c1ccccc1)C2=O (stereo not given)	-2	-3	20
Cc1ccc(S(=O)(=O)NCc2ccccc2)cc1	-1	.	12
C[C@@H]1CN([C@H](C)CO)C(=O)Cc2cc(NC(=O)Nc3ccc(C(F)(F)F)cc3)ccc2O[C@H]1CN(C)Cc1ccc(Oc2ccccc2)cc1	.	2	112*
COc1ccccc1COc1ccc2c3c(c(=O)oc2c1C)CCCCC3	1	.	87*
C[C@@H]1CN([C@@H](C)CO)C(=O)Cc2cc(NC(=O)Nc3ccc(C(F)(F)F)cc3)ccc2O[C@@H]1CN(C)C(=O)Nc1ccc2c(c1)OCO2	.	.	125*
CC(C)=CCC1Cc2c(cc(O)c(C(=O)C(C)C)c2O)OC1(C)C (stereo not given)	-3	-9	69
O=C(CSc1nc2ccccc2s1)OCN1C(=O)c2ccccc2C1=O	0	0	17
Cc1cc(C(=O)Nc2cccc3c2O[C@@H](CN(C)C(=O)NC2CCCCC2)[C@H](C)CN([C@@H](C)CO)C3=O)n(C)n1	1	.	9
Cc1noc(C)c1S(=O)(=O)Nc1ccc2c(c1)C(=O)N([C@@H](C)CO)C[C@@H](C)[C@@H](CN(C)C(=O)NC(C)C)O2	.	.	14
Cc1noc(C)c1S(=O)(=O)Nc1ccc2c(c1)C(=O)N([C@H](C)CO)C[C@H](C)[C@@H](CN(C)Cc1ccc3c(c1)OCO3)OCCCC[C@@H](C)O2	-3	1	30
C[C@@H]1CN([C@@H](C)CO)C(=O)c2cc(NC(=O)CCCN(C)C)ccc2O[C@H]1CN(C)Cc1ccc(Oc2ccccc2)cc1	0	.	-5
C[C@@H]1CN([C@H](C)CO)C(=O)c2cc(NC(=O)Cc3ccccc3)ccc2O[C@@H]1CN(C)S(C)(=O)=O	0	.	22

Screens (PubChem)
